Measured values: PubChem BioAssay (EPA / NIEHS)
Calls of active or inactive are those of the source. Rule for the calls: active = hit-call score of the fitted dose curve at least 0.9, where 1 is the maximum; inactive = score below 0.9.

Assays:
Details in all cases: mRNA level, 48 h; actives raise or lower the signal
[1] = read-out: ABC Transporter (ABCB11), ABCB11 (gene 8647); test: LTEA_HepaRG_ABCB11: Life Technologies and Expression Analysis (LTEA) Assay for ABC Transporter (ABCB11) using HepaRG (AID 2283463)
Summary of the method: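 Differentiated human HepaRG cells in serum-free induction medium, dosed in duplicate for 48 h. Eight-point half-log series from 100 uM in 0.5% DMSO; ABCB11 mRNA by qRT-PCR, normalized to ACTB, GAPDH, POLR2A, fitted bidirectionally versus DMSO.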

[2] = read-out: ABC Transporter (ABCC2), ABCC2 (gene 1244); test: LTEA_HepaRG_ABCC2: Life Technologies and Expression Analysis (LTEA) Assay for ABC Transporter (ABCC2) using HepaRG (AID 2283464)
Summary of the method: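 HepaRG, 48 h post-plating; serum-free induction medium; cpd 8-pt, 100 uM top, half-log, 0.5% DMSO, duplicate, 48 h. Readout: ABCC2 mRNA by qRT-PCR, norm. ACTB/GAPDH/POLR2A. Bidirectional fit vs DMSO baseline.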

[3] = read-out: Broad substrate specificity ATP-binding cassette transporter ABCG2 (Homo sapiens) (UniProt Q9UNQ0); test: LTEA_HepaRG_ABCG2: Life Technologies and Expression Analysis (LTEA) Assay for ABC Transporter (ABCG2) using HepaRG (AID 2283465)
Summary of the method: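 Differentiated HepaRG cells were exposed for 48 h in serum-free induction medium to 8 half-log concentrations, top 100 uM, in 0.5% DMSO. ABCG2 mRNA was measured by qRT-PCR, normalized to ACTB, GAPDH and POLR2A, with bidirectional fitting versus DMSO.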

[4] = read-out: ATP-citrate lyase (ACLY), ACLY (gene 47); test: LTEA_HepaRG_ACLY: Life Technologies and Expression Analysis (LTEA) Assay for ATP-citrate lyase (ACLY) using HepaRG (AID 2283466)
Summary of the method: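 Differentiated HepaRG cells exposed 48 h in serum-free induction medium to eight half-log concentrations up to 100 uM in 0.5% DMSO, duplicates. Transcript measured by Fluidigm TaqMan qRT-PCR, normalized to ACTB, GAPDH, POLR2A; bidirectional fit versus DMSO.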

[5] = read-out: Peroxisomal acyl-coenzyme A oxidase 1 (ACOX1) gene, ACOX1 (gene 51); test: LTEA_HepaRG_ACOX1: Life Technologies and Expression Analysis (LTEA) Assay for Peroxisomal acyl-coenzyme A oxidase 1 (ACOX1) gene using HepaRG (AID 2283467)
Summary of the method: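 HepaRG cells, plated 48 h then switched to serum-free induction medium, were exposed in duplicate for 48 h to 8-point half-log concentrations up to 100 uM in 0.5% DMSO. ACOX1 mRNA was measured by qRT-PCR, normalized to ACTB/GAPDH/POLR2A, and fitted bidirectionally versus DMSO.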

[6] = read-out: Bcl-2 (BAD) gene, BAD (gene 572); test: LTEA_HepaRG_BAD: Life Technologies and Expression Analysis (LTEA) Assay for Bcl-2 (BAD) gene using HepaRG (AID 2283469)
Summary of the method: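 Differentiated HepaRG cells were exposed in duplicate in 0.5% DMSO for 48 h to eight-point half-log concentrations up to 100 uM. BAD mRNA was measured by Fluidigm TaqMan qRT-PCR, normalized to ACTB, GAPDH and POLR2A, and fitted bidirectionally against DMSO.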

[7] = read-out: Bcl-2 (BAX) gene, BAX (gene 581); test: LTEA_HepaRG_BAX: Life Technologies and Expression Analysis (LTEA) Assay for Bcl-2 (BAX) gene using HepaRG (AID 2283470)
Summary of the method: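 Concentration-response endpoint fitted in both directions relative to 0.5% DMSO vehicle. Human HepaRG cultures receive test chemicals for 48 h at up to 100 uM; BAX mRNA is quantified by qRT-PCR against housekeeping genes.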

[8] = read-out: adenosine kinase (ADK) gene, ADK (gene 132); test: LTEA_HepaRG_ADK: Life Technologies and Expression Analysis (LTEA) Assay for adenosine kinase (ADK) gene using HepaRG (AID 2283471)
Summary of the method: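 ADK expression quantified by qRT-PCR, normalised to three housekeeping genes, after 48 h exposure of HepaRG cells to eight concentrations (top 100 uM, half-log steps, duplicate, 0.5% DMSO). Up- or down-regulation fitted relative to vehicle.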

[9] = read-out: Alpha-fetoprotein (AFP) gene, AFP (gene 174); test: LTEA_HepaRG_AFP: Life Technologies and Expression Analysis (LTEA) Assay for Alpha-fetoprotein (AFP) gene using HepaRG (AID 2283472)
Summary of the method: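 After a 48 h plating period, cells are moved to serum-free induction medium and dosed in duplicate (100 uM maximum, half-log dilutions, 0.5% DMSO) for another 48 h. Total RNA goes to TaqMan qRT-PCR; AFP signal is housekeeping-normalized.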

BCL2L11 (gene 10018) = test: LTEA_HepaRG_BCL2L11: Life Technologies and Expression Analysis (LTEA) Assay for Bcl-2 (BCL2L11) gene using HepaRG (AID 2283473)
Summary of the method: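 Read-out is BCL2L11 transcript level by qRT-PCR, normalized to three housekeeping genes and fitted bidirectionally against 0.5% DMSO vehicle. HepaRG cells received chemicals for 48 h in serum-free induction medium, 100 uM down in half-log dilutions.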

[10] = read-out: Apolipoprotein A-V (APOA5) gene, APOA5 (gene 116519); test: LTEA_HepaRG_APOA5: Life Technologies and Expression Analysis (LTEA) Assay for Apolipoprotein A-V (APOA5) gene using HepaRG (AID 2283474)
Summary of the method: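 Readout is APOA5 transcript level by qRT-PCR on Fluidigm dynamic arrays, normalized to three housekeeping genes. HepaRG cultures received chemicals for 48 h at up to 100 uM (half-log steps, 0.5% DMSO), with gain or loss scored relative to DMSO.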

[11] = read-out: Apoptosis regulator Bcl-2 (Homo sapiens) (UniProt P10415); test: LTEA_HepaRG_BCL2: Life Technologies and Expression Analysis (LTEA) Assay for Bcl-2 gene using HepaRG (AID 2283475)
Summary of the method: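 Expression change of BCL2 mRNA in HepaRG after 48 h dosing, quantified by TaqMan qRT-PCR against three endogenous controls. Concentration-response used eight points up to 100 uM, vehicle 0.5% DMSO.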

[12] = read-out: Bcl-2 (BID) gene, BID (gene 637); test: LTEA_HepaRG_BID: Life Technologies and Expression Analysis (LTEA) Assay for Bcl-2 (BID) gene using HepaRG (AID 2283476)
Summary of the method: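 Gain or loss of BID expression is fitted relative to 0.5% DMSO vehicle. Human HepaRG liver cells received a 48 h chemical exposure over an eight-point concentration range.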

Caspase-3 (Homo sapiens) = Caspase-3 (Homo sapiens) (UniProt P42574); test: LTEA_HepaRG_CASP3: Life Technologies and Expression Analysis (LTEA) Assay for cysteine-aspartic acid protease (CASP3) using HepaRG (AID 2283477)
Sequence of Caspase-3 (Homo sapiens) (P42574 whole entry, looked up): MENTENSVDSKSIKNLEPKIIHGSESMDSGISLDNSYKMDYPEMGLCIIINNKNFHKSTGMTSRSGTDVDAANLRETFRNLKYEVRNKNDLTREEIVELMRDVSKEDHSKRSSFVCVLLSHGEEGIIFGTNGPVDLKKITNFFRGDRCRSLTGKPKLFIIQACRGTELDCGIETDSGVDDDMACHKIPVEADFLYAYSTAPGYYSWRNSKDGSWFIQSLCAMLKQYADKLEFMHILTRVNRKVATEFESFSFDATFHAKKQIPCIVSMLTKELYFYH
Summary of the method: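 Read-out is CASP3 mRNA level by TaqMan qRT-PCR in human HepaRG cells after 48 h chemical exposure. Eight half-log concentrations topping at 100 uM were tested in 0.5% DMSO; gain or loss was fitted relative to DMSO.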

[13] = read-out: Cytochrome P450 (CYP24A1), CYP24A1 (gene 1591); test: LTEA_HepaRG_CYP24A1: Life Technologies and Expression Analysis (LTEA) Assay for Cytochrome P450 (CYP24A1) using HepaRG (AID 2283478)
Summary of the method: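 HepaRG, 48 h chemical exposure, 8-pt half-log CRC from 100 uM, 0.5% DMSO vehicle, duplicates. Endpoint: CYP24A1 mRNA by Fluidigm TaqMan qRT-PCR, normalized ACTB/GAPDH/POLR2A; gain/loss fit vs DMSO.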

[14] = read-out: Cytochrome P450 (CYP1A2), CYP1A2 (gene 1544); test: LTEA_HepaRG_CYP1A2: Life Technologies and Expression Analysis (LTEA) Assay for Cytochrome P450 (CYP1A2) using HepaRG (AID 2283479)
Summary of the method: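 CYP1A2 transcript induction or loss, quantified by Fluidigm qRT-PCR against three housekeeping genes, was fitted bidirectionally against 0.5% DMSO controls. Human HepaRG cells received eight half-log concentrations from 100 uM over 48 h.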

[15] = read-out: cysteine-aspartic acid protease (CASP8), CASP8 (gene 841); test: LTEA_HepaRG_CASP8: Life Technologies and Expression Analysis (LTEA) Assay for cysteine-aspartic acid protease (CASP8) using HepaRG (AID 2283480)
Summary of the method: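 Differentiated HepaRG cells in serum-free induction medium, 48 h exposure, eight-point half-log series from 100 uM in 0.5% DMSO, duplicates. CASP8 mRNA by qRT-PCR, normalized to ACTB, GAPDH, POLR2A; bidirectional fit versus DMSO.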

[16] = read-out: Cytochrome P450 (CYP2B6), CYP2B6 (gene 1555); test: LTEA_HepaRG_CYP2B6: Life Technologies and Expression Analysis (LTEA) Assay for Cytochrome P450 (CYP2B6) using HepaRG (AID 2283481)
Summary of the method: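 HepaRG cells plated 48 h, switched to serum-free induction medium, then dosed 48 h (8 points, half-log from 100 uM, 0.5% DMSO). RNA isolated; CYP2B6 expression measured by qRT-PCR; gain or loss fitted relative to DMSO.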

[17] = read-out: Cytochrome P450 2C19 (Homo sapiens) (UniProt P33261); test: LTEA_HepaRG_CYP2C19: Life Technologies and Expression Analysis (LTEA) Assay for CYP2C19 using HepaRG (AID 2283482)
Summary of the method: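 Transcript levels of CYP2C19 were quantified by qRT-PCR after HepaRG cells were treated for 48 hours with test chemicals up to 100 uM (eight half-log concentrations, 0.5% DMSO vehicle). Gain or loss of signal was fitted relative to DMSO.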

[18] = read-out: Alkaline Phosphatase, Placental (ALPP) gene, ALPP (gene 250); test: LTEA_HepaRG_ALPP: Life Technologies and Expression Analysis (LTEA) Assay for Alkaline Phosphatase, Placental (ALPP) gene using HepaRG (AID 2283468)
Summary of the method: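 HepaRG, 48 h plating then 48 h dosing, serum-free induction medium, 0.5% DMSO. 8 conc, half-log, max 100 uM, duplicates. Endpoint: ALPP transcript by qRT-PCR, housekeeping-normalized; gain or loss fitted vs DMSO.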

Measured: AC50

Sequence of Broad substrate specificity ATP-binding cassette transporter ABCG2 (Homo sapiens) (Q9UNQ0 whole entry, looked up): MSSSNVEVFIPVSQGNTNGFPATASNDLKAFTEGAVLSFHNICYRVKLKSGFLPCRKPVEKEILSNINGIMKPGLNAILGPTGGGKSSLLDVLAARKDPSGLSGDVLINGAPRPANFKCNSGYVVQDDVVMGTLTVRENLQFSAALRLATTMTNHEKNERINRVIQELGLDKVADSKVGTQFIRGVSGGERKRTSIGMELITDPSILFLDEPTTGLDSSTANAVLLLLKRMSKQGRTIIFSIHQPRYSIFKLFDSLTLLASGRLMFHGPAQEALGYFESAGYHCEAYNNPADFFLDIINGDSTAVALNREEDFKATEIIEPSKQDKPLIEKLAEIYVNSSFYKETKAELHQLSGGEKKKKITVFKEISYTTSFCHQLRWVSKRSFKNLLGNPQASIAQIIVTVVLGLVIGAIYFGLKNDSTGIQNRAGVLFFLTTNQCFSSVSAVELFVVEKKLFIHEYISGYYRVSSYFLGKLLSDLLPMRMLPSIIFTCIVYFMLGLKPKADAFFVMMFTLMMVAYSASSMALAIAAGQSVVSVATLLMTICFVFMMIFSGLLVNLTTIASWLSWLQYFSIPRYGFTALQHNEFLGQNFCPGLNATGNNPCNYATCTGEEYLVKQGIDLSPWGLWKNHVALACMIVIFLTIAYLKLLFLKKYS
Sequence of Cytochrome P450 2C19 (Homo sapiens) (P33261 whole entry, looked up): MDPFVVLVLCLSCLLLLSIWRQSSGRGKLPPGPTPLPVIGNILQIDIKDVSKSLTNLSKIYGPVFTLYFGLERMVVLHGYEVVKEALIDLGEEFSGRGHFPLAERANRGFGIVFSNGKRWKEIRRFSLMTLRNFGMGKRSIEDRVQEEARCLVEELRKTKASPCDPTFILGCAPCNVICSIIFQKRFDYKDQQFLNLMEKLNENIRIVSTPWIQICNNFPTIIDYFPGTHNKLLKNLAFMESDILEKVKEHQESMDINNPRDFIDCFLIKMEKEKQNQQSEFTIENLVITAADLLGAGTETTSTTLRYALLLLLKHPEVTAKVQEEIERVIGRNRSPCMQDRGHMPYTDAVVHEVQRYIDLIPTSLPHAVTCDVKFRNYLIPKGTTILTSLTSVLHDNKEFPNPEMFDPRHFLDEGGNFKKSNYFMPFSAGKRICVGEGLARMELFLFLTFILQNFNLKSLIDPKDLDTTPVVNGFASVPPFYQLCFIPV
Sequence of Apoptosis regulator Bcl-2 (Homo sapiens) (P10415 whole entry, looked up): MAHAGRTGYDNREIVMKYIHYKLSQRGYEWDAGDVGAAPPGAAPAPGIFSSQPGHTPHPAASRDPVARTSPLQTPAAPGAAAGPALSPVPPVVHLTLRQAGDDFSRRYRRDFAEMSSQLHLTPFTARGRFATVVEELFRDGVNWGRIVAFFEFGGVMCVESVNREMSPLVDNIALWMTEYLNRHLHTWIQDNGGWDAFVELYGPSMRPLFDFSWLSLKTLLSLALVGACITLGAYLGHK

CC(C)=CCCC(C)CCO (stereo not given)
active: [14] 50 µM | [16] 11.7 µM
not listed: [18]
inactive: all other assays above

CNCc1ccc(NC(=O)c2c[nH]c3c2C(=O)CCC3)cc1
active: [14] 73.2 µM
not listed: [18]
inactive: all other assays above

O=C(O)c1cccc(Oc2ccccc2)c1
active: [14] 30 µM | [16] 34.7 µM | [17] 31.2 µM
not listed: [7] | [11]
inactive: all other assays above

CC1(C)C(=O)N(Br)C(=O)N1Br
active: [14] 37.5 µM | [16] 7.06 µM
not listed: [7] | [11]
inactive: all other assays above

CCOC(=O)c1ccc(C2CCC(NC[C@H](O)COc3ccc(O)c(NS(C)(=O)=O)c3)CC2)cc1 (stereo not given in full)
active: [18] 1.83 µM
not listed: [7] | [11]
inactive: all other assays above

CC(=O)c1ccc2c(c1)[C@H](NC(=O)c1ccc(F)cc1)[C@@H](O)C(C)(C)O2
active: [2] 9.67 µM | [16] 68.4 µM | [17] 16.3 µM
not listed: [7] | [11]
inactive: all other assays above
